Laboratory results as given in PubChem BioAssay (Tox21).
Inconclusive results are not listed. Activity calls are given as the source filed them. Unless noted, the call rests on the fitted dose curve; in most records, active means well fitted curve in the direction sought with a large enough effect in the repeat runs; inconclusive means weak or mixed curves; inactive means no such curve, though single readings can be large; an effect the other way counts as inactive or inconclusive.

Legend:
[1] = qHTS assay to test for compound auto fluorescence at 535 nm (green) in HEK293 cells (AID 720680)
[2] = qHTS assay to test for compound auto fluorescence at 460 nm (blue) in HEK293 cell free culture (AID 720681)
Outline: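 Compounds were added to cell-free DMEM with 10% FBS and fluorescence read directly. The blue channel used 405 nm excitation and 460 nm emission, with triamterene as the reference fluorophore.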

[3] = qHTS assay to test for compound auto fluorescence at 535 nm (green) in HEK293 cell free culture (AID 720682)
Outline: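 Cell-free medium (DMEM, 10% FBS) receives compound or DMSO by pintool. Plate read directly at Ex 485/Em 535 nm. Signal converted to fluorescein equivalency.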

[4] = qHTS assay to test for compound auto fluorescence at 590 nm (red) in HEK293 cell free culture (AID 720683)
Outline: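 Cell-free wells of DMEM with 10% FBS received compound, and intrinsic fluorescence was read at excitation/emission 540/590 nm. Values expressed as equivalence to Rose Bengal sodium.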

[5] = qHTS assay to test for compound auto fluorescence at 590 nm (red) in HepG2 cell free culture (AID 720684)
Outline: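 Compound was pinned into wells holding MEM with 10% FBS and no cells, and red fluorescence was read at Ex/Em 540/590 nm. Signal is expressed as auto fluorescence equivalency relative to Rose Bengal sodium.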

[6] = qHTS assay to test for compound auto fluorescence at 460 nm (blue) in HepG2 cell free culture (AID 720685)
Outline: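 Compound (23 nL) or DMSO pinned into cell-free MEM with 10% FBS; blue fluorescence read at 405/460 nm excitation/emission, expressed as auto-fluorescence equivalency to triamterene.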

[7] = qHTS assay to test for compound auto fluorescence at 460 nm (blue) in HepG2 cells (AID 720687)
Outline: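 HepG2 cells in MEM with 10% FBS, attached overnight at 37 C, were exposed to compound or DMSO for 1 hr at 37 C, 5% CO2. Blue fluorescence was read at 405/460 nm, with triamterene as reference fluorophore.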

[8] = target: Glucocorticoid receptor (Homo sapiens) (UniProt P04150); test: qHTS assay to identify small molecule agonists of the glucocorticoid receptor (GR) signaling pathway (AID 720691; active means well fitted activation curve with a large enough effect in the signal ratio in the repeat runs, not every such curve was filed as active; the % refers to the signal ratio)
Outline: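 qHTS in GR-bla HeLa cells: 4 h settling at 37 C/5% CO2, 18 h compound incubation at 37 C, 2 h LiveBLAzer B/G FRET substrate at room temperature, fluorescence intensity measured.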

[9] = target: Glucocorticoid receptor (Homo sapiens) (UniProt P04150); test: qHTS assay to identify small molecule antagonists of the glucocorticoid receptor (GR) signaling pathway (AID 720692; active means well fitted inhibition curve with a large enough effect in the signal ratio in the repeat runs, not every such curve was filed as active; the % refers to the signal ratio)
Outline: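 Inhibition of glucocorticoid signalling is measured in HeLa cells with a GRE-controlled beta-lactamase reporter; cells are co-treated with compound and 5 nM dexamethasone (final) for 18 h before FRET substrate readout.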

[10] = qHTS assay to identify small molecule antagonists of the glucocorticoid receptor (GR) signaling pathway - cell viability counter screen (AID 720693); further: nearly all actives have a fitted effect of over 55% in size
[11] = qHTS assay for identifying genotoxic compounds that show differential cytotoxicity against isogenic chicken DT40 cell lines with known DNA damage response pathways - wild type cell line (AID 743012); further: nearly all actives have a fitted effect of over 60% in size
Outline: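 First, wild type DT40 cells were plated at 300 per well and equilibrated about 0.5 h at 37 C/5% CO2. Next, compounds in DMSO were added and exposure lasted 40 h. Finally, CellTiter-Glo was added for 30 min at room temperature and luminescence recorded.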

[12] = qHTS assay for identifying genotoxic compounds that show differential cytotoxicity against isogenic chicken DT40 cell lines with known DNA damage response pathways - Rev3 mutant cell line (AID 743014); further: nearly all actives have a fitted effect of over 55% in size
[13] = qHTS assay for identifying genotoxic compounds that show differential cytotoxicity against isogenic chicken DT40 cell lines with known DNA damage response pathways - Rad54/Ku70 mutant cell line (AID 743015); further: nearly all actives have a fitted effect of over 60% in size
[14] = qHTS assay to identify small molecule antagonists of the androgen receptor (AR) signaling pathway - cell viability counter screen (AID 743033; further: nearly all actives have a fitted effect of over 45% in size)
[15] = qHTS assay to identify small molecule antagonists of the androgen receptor (AR) signaling pathway using the MDA cell line - cell viability counter screen (AID 743041; further: nearly all actives have a fitted effect of over 45% in size)
Outline: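 MDA-kb2 AR-luc cells (MMTV-luciferase, AR/GR responsive) treated with compounds plus R1881 agonist for 16 h at 37C. CellTiter-Fluor added at 15.5 h; fluorescence read after 30 min in the same wells.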

[16] = qHTS assay to test for compound auto fluorescence at 535 nm (green) in HepG2 cell free culture (AID 720686)
[17] = target: Androgen receptor (Homo sapiens) (UniProt P10275); test: qHTS assay to identify small molecule antagonists of the androgen receptor (AR) signaling pathway (AID 743035; active means well fitted inhibition curve with a large enough effect in the signal ratio in the repeat runs, not every such curve was filed as active; the % refers to the signal ratio)
Outline: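 Beta-lactamase FRET read (2 h RT incubation with LiveBLAzer B/G) following 16 h of compound plus R1881 treatment of AR-UAS-bla HEK293 cells, which had been pre-incubated 4 h at 37C.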

[18] = target: Androgen receptor (Homo sapiens) (UniProt P10275); test: qHTS assay to identify small molecule agonists of the androgen receptor (AR) signaling pathway (AID 743036; active means well fitted activation curve with a large enough effect in the signal ratio in the repeat runs, with a control signal flat, not every such curve was filed as active; the % refers to the signal ratio)
Outline: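 AR-bla HEK293 cells, 2,000/well; 4 h preincubation 37C/5% CO2; compound (DMSO) 16 h at 37C; LiveBLAzer B/G FRET substrate 2 h RT; fluorescence intensity read-out.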

[19] = target: Androgen receptor (Homo sapiens) (UniProt P10275); test: qHTS assay to identify small molecule agonists of the androgen receptor (AR) signaling pathway using the MDA cell line (AID 743040; further: nearly all actives have a fitted effect of over 20% in size)
Outline: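 MDA-kb2 breast carcinoma cells carrying MMTV-luciferase (responsive to AR and GR), plated 5 h then treated 16 h with compounds at 37C, 0% CO2. Read-out was ONE-Glo luminescence after 30 min at room temperature.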

[20] = target: Androgen receptor (Homo sapiens) (UniProt P10275); test: qHTS assay to identify small molecule antagonists of the androgen receptor (AR) signaling pathway using the MDA cell line (AID 743042; further: nearly all actives have a fitted effect of over 55% in size)
Outline: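 MDA-kb2 breast carcinoma cells carrying MMTV-luciferase (AR/GR responsive) were co-treated with compounds and the agonist R1881 for 16 h at 37C. Inhibition read as ONE-Glo luminescence; CellTiter-Fluor fluorescence measured in parallel for cytotoxicity.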

Measured: Potency

Chain of Glucocorticoid receptor (Homo sapiens) (P04150 whole entry, looked up): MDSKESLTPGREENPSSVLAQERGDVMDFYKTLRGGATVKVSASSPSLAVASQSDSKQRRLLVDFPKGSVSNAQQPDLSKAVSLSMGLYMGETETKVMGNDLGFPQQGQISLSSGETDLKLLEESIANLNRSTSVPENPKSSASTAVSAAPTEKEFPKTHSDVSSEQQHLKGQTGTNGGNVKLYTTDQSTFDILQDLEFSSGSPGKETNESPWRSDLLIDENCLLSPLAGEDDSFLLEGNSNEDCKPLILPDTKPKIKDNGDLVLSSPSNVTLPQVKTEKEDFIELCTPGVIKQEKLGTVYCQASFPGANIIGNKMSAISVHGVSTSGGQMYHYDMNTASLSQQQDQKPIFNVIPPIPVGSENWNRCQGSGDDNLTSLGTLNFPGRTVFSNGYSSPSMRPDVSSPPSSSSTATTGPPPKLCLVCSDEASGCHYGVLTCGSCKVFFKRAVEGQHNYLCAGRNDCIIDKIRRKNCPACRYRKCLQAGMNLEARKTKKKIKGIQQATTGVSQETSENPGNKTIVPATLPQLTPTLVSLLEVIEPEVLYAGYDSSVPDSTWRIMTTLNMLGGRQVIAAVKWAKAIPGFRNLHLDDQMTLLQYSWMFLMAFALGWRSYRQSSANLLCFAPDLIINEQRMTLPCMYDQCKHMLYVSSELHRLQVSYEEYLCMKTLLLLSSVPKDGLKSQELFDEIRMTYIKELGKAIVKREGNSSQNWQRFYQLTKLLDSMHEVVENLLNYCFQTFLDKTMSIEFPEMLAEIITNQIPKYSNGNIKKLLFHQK
Chain of Androgen receptor (Homo sapiens) (P10275 whole entry, looked up): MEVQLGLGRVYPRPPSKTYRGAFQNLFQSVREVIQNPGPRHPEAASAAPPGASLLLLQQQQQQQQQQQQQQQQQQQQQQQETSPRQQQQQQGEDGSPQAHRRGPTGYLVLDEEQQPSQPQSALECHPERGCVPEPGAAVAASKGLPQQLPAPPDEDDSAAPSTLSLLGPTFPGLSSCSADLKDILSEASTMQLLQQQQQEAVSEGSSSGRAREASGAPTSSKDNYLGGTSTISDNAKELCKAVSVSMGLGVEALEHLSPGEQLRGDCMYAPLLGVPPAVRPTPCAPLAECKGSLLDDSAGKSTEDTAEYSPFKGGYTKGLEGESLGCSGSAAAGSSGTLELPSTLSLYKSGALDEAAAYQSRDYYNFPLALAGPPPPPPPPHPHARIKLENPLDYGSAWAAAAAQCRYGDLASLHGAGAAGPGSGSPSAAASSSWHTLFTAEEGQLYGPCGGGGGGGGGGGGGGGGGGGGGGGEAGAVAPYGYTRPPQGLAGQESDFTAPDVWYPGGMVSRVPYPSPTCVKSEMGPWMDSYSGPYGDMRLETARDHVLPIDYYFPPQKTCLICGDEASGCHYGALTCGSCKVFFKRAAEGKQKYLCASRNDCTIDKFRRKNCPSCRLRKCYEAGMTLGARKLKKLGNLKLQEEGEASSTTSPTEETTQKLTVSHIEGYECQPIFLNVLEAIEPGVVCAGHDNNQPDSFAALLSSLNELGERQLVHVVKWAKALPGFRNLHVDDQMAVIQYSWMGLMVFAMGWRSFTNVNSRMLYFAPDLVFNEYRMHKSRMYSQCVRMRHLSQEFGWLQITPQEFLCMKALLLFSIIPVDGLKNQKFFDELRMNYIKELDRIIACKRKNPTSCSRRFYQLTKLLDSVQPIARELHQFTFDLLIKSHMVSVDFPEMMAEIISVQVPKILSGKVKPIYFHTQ

O=C1OC(=O)c2cc([N+](=O)[O-])ccc21
not listed: [16] | [17] | [18] | [19] | [20]
inactive: all other assays above

NCCNC(=O)c1ccc(Cl)cn1
not listed: [8] | [9] | [10] | [12] | [17] | [18] | [19] | [20]
inactive: all other assays above

NC(=O)c1ncn([C@@H]2O[C@H](CO)[C@@H](O)[C@H]2O)c1N
inactive: [1] | [2] | [3] | [4] | [5] | [6] | [16] | [7] | [13] | [14] | [15]

CCC(C)(C)C1CCC(OC)CC1 (centres undefined)
not listed: [8] | [9] | [10] | [12] | [17] | [18] | [19] | [20]
inactive: all other assays above

CC(C)=CC(=O)O
not listed: [8] | [9] | [12] | [17] | [18] | [19] | [20]
inactive: all other assays above

C=C(C)[C@H]1CC=C(C)CC1
not listed: [8] | [9] | [10] | [17] | [18] | [19] | [20]
inactive: all other assays above

COc1nc(C)nc(N)n1
not listed: [11] | [13] | [16] | [17] | [18] | [19] | [20]
inactive: all other assays above

C[N+](C)(C)CC[N+]1(C)Cc2c(Cl)c(Cl)c(Cl)c(Cl)c2C1
not listed: [16] | [17] | [18] | [19] | [20]
inactive: all other assays above

NC(=O)c1c(Cl)cccc1Cl
not listed: [8] | [9] | [10] | [17] | [18] | [19] | [20]
inactive: all other assays above

c1ccc(CCCc2ccccn2)cc1
not listed: [8] | [9] | [10] | [13] | [17] | [18] | [19] | [20]
inactive: all other assays above

C=CCn1c(=O)n([C@@H]2O[C@H](CO)[C@@H](O)[C@H]2O)c2nc(N)[nH]c(=O)c21
not listed: [8] | [9] | [13] | [16]
inactive: all other assays above

COC(=O)c1ccc(C(=O)OC)c(C(=O)OC)c1
not listed: [10] | [16] | [17] | [18] | [19] | [20]
inactive: all other assays above

NC(CS)C(=O)O (centres undefined)
not listed: [8] | [9] | [15] | [16] | [17] | [18] | [19] | [20]
inactive: all other assays above

CC/C=C\CCCCO
not listed: [8] | [9] | [12] | [13] | [17] | [18] | [19] | [20]
inactive: all other assays above

Nc1cc(N)cc(C(=O)O)c1
not listed: [16] | [17] | [18] | [19] | [20]
inactive: all other assays above

Cc1ncc(CSSCc2cnc(C)c(O)c2CO)c(CO)c1O
not listed: [5] | [17]
inactive: all other assays above

CN(C)N=Nc1ccccc1
not listed: [8] | [9] | [10] | [17] | [18] | [19] | [20]
inactive: all other assays above
